The record followed here is PMC5540273 (PLoS ONE, 2017).

Among the test systems are CAMK1; CAMK2A; CAMK2B; CAMK2D; CAMK2G; CAMK4; CAMKK1; CAMKK2; CASK; CDC2L2; CDK2; CDK3; CDK4-cyclinD1; CDK4-cyclinD3; CDK4; CDK5; CDK7.
Conditions in all cases: concentration: 1 μM, replicates: in singlicate; n = 1
For another experiment, the system named is T1, CDC2L1.
T1 construct: gene CDK11B

The subject of a further experiment is T2, CDC2L5.
T2 construct: gene CDK13

The next experiment deals with T3, CDK11.
T3 construct: gene CDK19
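Also: KINOMEscan kinase panel screen.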

As for `Nc1n[nH]c2cnc(-c3ccccc3)cc12` [SB-642124], the “%Inh” value was found to be 5% in the experiment on CAMK1; 0% with CAMK2A; 13% in the experiment on CAMK2B; 17% in the experiment with CAMK2D; 22% in the experiment with CAMK2G; 0% in the experiment on CAMK4. Also, the “%Inh” value was found to be 1% in the experiment with CAMKK1; 0% with CAMKK2; 26% in the experiment on CASK; 0% in the experiment with CDC2L1; 0% with CDC2L2; 0% with CDC2L5. The “%Inh” value with CDK11 was 0%; with CDK2 it was 0%; in the experiment on CDK3, 9%; in the experiment with CDK4-cyclinD1 it was 23%; in the experiment with CDK4-cyclinD3, 47%; in the experiment on CDK4 it was 27%. For the same molecule, the “%Inh” value in the experiment with CDK5 is 0%; in the experiment on CDK7, 22%.
Regarding `CN1CCN(CCCNc2nccc(-c3c(-c4ccc(F)cc4)nn4cc(C(F)(F)F)ccc34)n2)CC1` [GW621581], the “%Inh” value was determined as 5% with CAMK1; 0% in the experiment with CAMK2A; 0% in the experiment with CAMK2B; 0% in the experiment on CAMK2D; 0% in the experiment on CAMK2G; 0% in the experiment on CAMK4. Also, the “%Inh” value with CAMKK1, with CAMKK2, in the experiment with CASK, in the experiment with CDC2L1, in the experiment with CDC2L2 and with CDC2L5 was 0% each time. Besides, the “%Inh” value in the experiment with CDK11, in the experiment with CDK2, with CDK3, in the experiment with CDK4-cyclinD1, in the experiment with CDK4-cyclinD3 and in the experiment with CDK4 was 0% in each case. Also, the “%Inh” value in the experiment with CDK5 and in the experiment on CDK7 was 0% each time.
As for `COc1cccc(C(=O)Nc2cccc(Oc3ccc4nc(NC(=O)C5CC5)cn4n3)c2)c1`, the “%Inh” value is reported as 16% with CAMK1; 11% in the experiment with CAMK2A; 18% with CAMK2B; 15% with CAMK2D; 0% in the experiment on CAMK2G; 8% in the experiment with CAMK4. In addition, the “%Inh” value was determined as 6% in the experiment with CAMKK1; 0% in the experiment on CAMKK2; 3% in the experiment on CASK; 0% in the experiment with CDC2L1; 17% with CDC2L2; 2% in the experiment with CDC2L5. Besides, the “%Inh” value in the experiment on CDK11 amounted to 8%; in the experiment on CDK2 it was 0%; in the experiment on CDK3, 0%; with CDK4-cyclinD1 it was 1%; in the experiment with CDK4-cyclinD3 it was 0%; in the experiment with CDK4, 0%. Besides, the “%Inh” value with CDK5 and with CDK7 was 0% in each case.
In the case of `COc1cc(Nc2ncc3c(C)nc(-c4cc5ccccc5[nH]4)n3n2)cc(OC)c1OC` [GW869516], the “%Inh” value with CAMK1 is on record as 19%; in the experiment with CAMK2A, 1%; in the experiment with CAMK2B it was 8%; with CAMK2D it was 6%; in the experiment with CAMK2G it was 1%; in the experiment on CAMK4 it was 0%. For the same molecule, the “%Inh” value with CAMKK1 is on record as 13%; with CAMKK2, 9%; in the experiment with CASK, 0%; in the experiment on CDC2L1 it was 5%; in the experiment on CDC2L2, 8%; in the experiment with CDC2L5, 0%. Also, the “%Inh” value was determined as 1% in the experiment with CDK11; 0% with CDK2; 31% in the experiment with CDK3; 22% in the experiment on CDK4-cyclinD1; 0% with CDK4-cyclinD3; 0% in the experiment on CDK4. Also, the “%Inh” value in the experiment on CDK5 and in the experiment on CDK7 was 0% throughout.
In the case of `COc1cccc(NC(=O)NC2CCN(c3ccnc(Nc4cc(OC)c(OC)c(OC)c4)n3)C2)c1` (centres unmarked) [GSK1379763], the “%Inh” value with CAMK1 stood at 26%; in the experiment on CAMK2A, 0%; in the experiment on CAMK2B, 0%; in the experiment on CAMK2D, 13%; in the experiment on CAMK2G it was 38%; in the experiment on CAMK4, 0%. The “%Inh” value stood at 40% with CAMKK1; 36% in the experiment with CAMKK2; 15% in the experiment on CASK; 1% in the experiment on CDC2L1; 10% in the experiment on CDC2L2; 0% in the experiment with CDC2L5. Also, the “%Inh” value is 5% in the experiment on CDK11; 0% in the experiment with CDK2; 21% in the experiment with CDK3; 0% in the experiment on CDK4-cyclinD1; 0% in the experiment with CDK4-cyclinD3; 0% in the experiment on CDK4. Besides, the “%Inh” value with CDK5 and in the experiment with CDK7 was 0% throughout.
In the case of `COc1cc2c(cc1OCCN1CCNCC1)ncc1c3ccc(C#N)cc3[nH]c21`, the “%Inh” value with CAMK1 amounted to 10%; in the experiment on CAMK2A, 96.8%; in the experiment on CAMK2B, 86%; with CAMK2D it was 88%; in the experiment on CAMK2G, 79%; in the experiment on CAMK4, 0%. For the same molecule, the “%Inh” value in the experiment on CAMKK1 is 80%; with CAMKK2 it was 64%; in the experiment with CASK, 25%; with CDC2L1, 14%; with CDC2L2 it was 0%; in the experiment on CDC2L5, 8%. The “%Inh” value with CDK11 is listed as 24%; in the experiment with CDK2, 0%; in the experiment with CDK3, 17%; in the experiment with CDK4-cyclinD1, 31%; with CDK4-cyclinD3, 0%; in the experiment on CDK4 it was 6%. Also, the “%Inh” value is 3% with CDK5 and 99.7% with CDK7.
Take `Cn1cc(-c2ccc3c(c2)CCN3C(=O)Cc2cccc(F)c2)c2c(N)ncnc21` [GSK2603358]: the “%Inh” value with CAMK1 is on record as 79%; in the experiment on CAMK2A it was 0%; in the experiment with CAMK2B, 0%; in the experiment on CAMK2D it was 16%; in the experiment on CAMK2G, 34%; with CAMK4, 0%. Also, the “%Inh” value in the experiment on CAMKK1 is reported as 26%; in the experiment with CAMKK2, 29%; in the experiment on CASK, 17%; with CDC2L1, 0%; with CDC2L2, 21%; in the experiment on CDC2L5, 0%. Moreover, the “%Inh” value in the experiment on CDK11 came out at 96.7%; with CDK2 it was 0%; with CDK3, 7%; in the experiment on CDK4-cyclinD1 it was 2%; in the experiment with CDK4-cyclinD3, 0%; with CDK4, 17%. The “%Inh” value in the experiment with CDK5 and in the experiment with CDK7 was 0% throughout.
In the case of `Nc1ncc(-c2ccc3nccc(-c4ccncc4)c3c2)cc1S(=O)(=O)N1CCOCC1` [GSK1627798], the “%Inh” value in the experiment with CAMK1 came out at 27%; in the experiment with CAMK2A, 0%; with CAMK2B, 0%; in the experiment on CAMK2D it was 0%; in the experiment on CAMK2G it was 49%; in the experiment on CAMK4, 0%. The “%Inh” value in the experiment on CAMKK1 was determined as 57%; in the experiment on CAMKK2 it was 78%; in the experiment with CASK, 48%; in the experiment on CDC2L1, 0%; with CDC2L2 it was 0%; in the experiment on CDC2L5, 0%. For the same molecule, the “%Inh” value in the experiment with CDK11 is reported as 40%; with CDK2, 1%; in the experiment with CDK3 it was 6%; in the experiment with CDK4-cyclinD1 it was 0%; in the experiment with CDK4-cyclinD3, 47%; in the experiment on CDK4, 0%. Moreover, the “%Inh” value is reported as 0% in the experiment on CDK5 and 72% with CDK7.
For `Cl.NC(=O)c1cccc(Nc2nccc(Nc3ccc(Oc4c(Cl)cccc4Cl)c(Cl)c3)n2)c1` [GW659009], the “%Inh” value in the experiment on CAMK1 turned out to be 14%; with CAMK2A it was 0%; with CAMK2B, 0%; with CAMK2D, 0%; in the experiment with CAMK2G, 0%; in the experiment on CAMK4, 0%. Moreover, the “%Inh” value in the experiment with CAMKK1 worked out at 0%; with CAMKK2, 0%; in the experiment on CASK, 50%; with CDC2L1, 0%; with CDC2L2, 2%; with CDC2L5, 0%. Also, the “%Inh” value was determined as 88% in the experiment with CDK11; 0% in the experiment with CDK2; 0% in the experiment on CDK3; 0% in the experiment on CDK4-cyclinD1; 0% in the experiment on CDK4-cyclinD3; 1% in the experiment with CDK4. Moreover, the “%Inh” value with CDK5 and in the experiment with CDK7 was 0% in each case.
For the molecule `CCCCc1nn2ncccc2c1-c1ccnc(Nc2ccc(N3CCN(C)CC3)cc2)n1` [GW684941], the “%Inh” value is listed as 28% in the experiment with CAMK1; 0% in the experiment on CAMK2A; 0% with CAMK2B; 0% in the experiment on CAMK2D; 0% in the experiment with CAMK2G; 0% in the experiment on CAMK4. Moreover, the “%Inh” value is recorded as 0% in the experiment with CAMKK1; 0% in the experiment on CAMKK2; 16% in the experiment with CASK; 0% with CDC2L1; 7% with CDC2L2; 0% in the experiment with CDC2L5. In addition, the “%Inh” value with CDK11 was found to be 19%; in the experiment with CDK2, 0%; in the experiment with CDK3 it was 9%; with CDK4-cyclinD1, 63%; in the experiment on CDK4-cyclinD3, 53%; in the experiment on CDK4, 46%. Besides, the “%Inh” value in the experiment on CDK5 came to 0%; in the experiment on CDK7, 34%.
